What was measured:
Test in all cases: log2 ratio of Biotin-Ahx-Ub-VS probe labelling (fragment/DMSO); higher = less target engagement (more negative = stronger competition), active = hit call of the paper (q ≤ 0.05, log2 ratio ≤ -1)
Details in all cases: compound concentration: 200 uM; treatment time: 3 h
USP34 = USP34 (UniProt Q70CQ2)
Procedure, shortened: (§1)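 Each value is an average log2 ratio of fragment to vehicle, tested by unpaired t-test. The underlying Spectronaut label-free quantities were global-median-normalised, and only proteins with ≥2 unique peptides were included. Triplicate HEK293T lysate samples (495 µg) were exposed to fragment at 200 µM or vehicle for 3 h, then to Biotin-Ahx-Ub-VS at 0.5 µM final for 1 h, before NeutrAvidin enrichment of labelled DUBs, LysC and trypsin digestion, and diaPASEF LC-MS/MS.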

USP36 = target: T1, USP36 (UniProt Q9P275)
T1 sequence (whole entry): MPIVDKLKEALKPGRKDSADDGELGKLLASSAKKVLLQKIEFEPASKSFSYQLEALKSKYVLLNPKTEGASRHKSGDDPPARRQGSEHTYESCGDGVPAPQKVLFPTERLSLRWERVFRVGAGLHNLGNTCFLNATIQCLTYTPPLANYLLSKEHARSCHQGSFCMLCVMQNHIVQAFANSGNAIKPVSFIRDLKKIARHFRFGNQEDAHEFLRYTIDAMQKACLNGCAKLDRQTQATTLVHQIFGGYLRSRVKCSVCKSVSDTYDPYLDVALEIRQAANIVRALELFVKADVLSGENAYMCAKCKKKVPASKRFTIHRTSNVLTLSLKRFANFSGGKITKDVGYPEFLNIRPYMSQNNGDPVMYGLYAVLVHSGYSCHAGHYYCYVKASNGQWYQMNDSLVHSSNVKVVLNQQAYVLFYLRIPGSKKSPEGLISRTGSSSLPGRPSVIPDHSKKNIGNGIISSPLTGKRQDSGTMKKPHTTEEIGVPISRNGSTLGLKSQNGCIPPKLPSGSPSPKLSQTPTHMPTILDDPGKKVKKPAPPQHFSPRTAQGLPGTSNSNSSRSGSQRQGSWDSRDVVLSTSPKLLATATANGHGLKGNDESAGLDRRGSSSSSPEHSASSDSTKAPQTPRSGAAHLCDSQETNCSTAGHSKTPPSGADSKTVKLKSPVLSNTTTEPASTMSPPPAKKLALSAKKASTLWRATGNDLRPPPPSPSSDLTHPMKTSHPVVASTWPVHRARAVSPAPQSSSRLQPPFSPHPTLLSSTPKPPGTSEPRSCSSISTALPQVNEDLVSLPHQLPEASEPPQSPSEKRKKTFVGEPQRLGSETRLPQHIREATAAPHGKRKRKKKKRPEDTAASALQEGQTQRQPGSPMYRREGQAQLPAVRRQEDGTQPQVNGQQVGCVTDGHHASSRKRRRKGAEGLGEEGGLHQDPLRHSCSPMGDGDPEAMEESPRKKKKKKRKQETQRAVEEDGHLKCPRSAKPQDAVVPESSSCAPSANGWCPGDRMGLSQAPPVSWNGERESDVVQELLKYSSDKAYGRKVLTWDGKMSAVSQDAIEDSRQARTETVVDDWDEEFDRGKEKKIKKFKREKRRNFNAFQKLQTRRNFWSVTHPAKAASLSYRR
Procedure, shortened: as §1

USP38 = target: T2, USP38 (UniProt Q8NB14)
T2 sequence (whole entry): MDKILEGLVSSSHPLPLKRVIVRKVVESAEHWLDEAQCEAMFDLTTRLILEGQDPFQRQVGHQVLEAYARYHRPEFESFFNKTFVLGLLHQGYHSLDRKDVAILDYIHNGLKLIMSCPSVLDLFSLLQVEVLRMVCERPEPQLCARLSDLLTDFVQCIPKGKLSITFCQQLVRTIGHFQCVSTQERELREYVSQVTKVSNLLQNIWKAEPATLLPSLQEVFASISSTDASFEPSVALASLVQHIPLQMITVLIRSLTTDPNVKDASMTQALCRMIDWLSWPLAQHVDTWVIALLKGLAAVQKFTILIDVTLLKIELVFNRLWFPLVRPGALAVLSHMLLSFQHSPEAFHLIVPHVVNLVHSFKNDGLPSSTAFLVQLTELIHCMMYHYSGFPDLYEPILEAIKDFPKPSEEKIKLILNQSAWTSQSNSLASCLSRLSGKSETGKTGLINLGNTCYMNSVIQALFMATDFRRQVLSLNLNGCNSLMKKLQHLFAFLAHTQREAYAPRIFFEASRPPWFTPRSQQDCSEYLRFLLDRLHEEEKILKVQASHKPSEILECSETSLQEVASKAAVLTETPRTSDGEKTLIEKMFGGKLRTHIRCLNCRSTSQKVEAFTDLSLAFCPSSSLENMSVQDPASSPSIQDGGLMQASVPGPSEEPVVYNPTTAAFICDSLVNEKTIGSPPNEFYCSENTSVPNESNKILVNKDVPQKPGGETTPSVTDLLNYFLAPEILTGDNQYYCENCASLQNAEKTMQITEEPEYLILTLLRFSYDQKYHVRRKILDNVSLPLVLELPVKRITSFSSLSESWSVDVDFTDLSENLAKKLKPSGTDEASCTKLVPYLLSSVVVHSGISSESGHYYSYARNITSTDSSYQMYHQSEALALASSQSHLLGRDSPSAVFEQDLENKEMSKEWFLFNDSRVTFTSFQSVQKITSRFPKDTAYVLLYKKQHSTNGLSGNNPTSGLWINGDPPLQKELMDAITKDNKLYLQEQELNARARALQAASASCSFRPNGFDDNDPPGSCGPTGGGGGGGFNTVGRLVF
Procedure, shortened: as §1

USP39 = target: T3, USP39 (UniProt Q53GS9)
T3 sequence (whole entry): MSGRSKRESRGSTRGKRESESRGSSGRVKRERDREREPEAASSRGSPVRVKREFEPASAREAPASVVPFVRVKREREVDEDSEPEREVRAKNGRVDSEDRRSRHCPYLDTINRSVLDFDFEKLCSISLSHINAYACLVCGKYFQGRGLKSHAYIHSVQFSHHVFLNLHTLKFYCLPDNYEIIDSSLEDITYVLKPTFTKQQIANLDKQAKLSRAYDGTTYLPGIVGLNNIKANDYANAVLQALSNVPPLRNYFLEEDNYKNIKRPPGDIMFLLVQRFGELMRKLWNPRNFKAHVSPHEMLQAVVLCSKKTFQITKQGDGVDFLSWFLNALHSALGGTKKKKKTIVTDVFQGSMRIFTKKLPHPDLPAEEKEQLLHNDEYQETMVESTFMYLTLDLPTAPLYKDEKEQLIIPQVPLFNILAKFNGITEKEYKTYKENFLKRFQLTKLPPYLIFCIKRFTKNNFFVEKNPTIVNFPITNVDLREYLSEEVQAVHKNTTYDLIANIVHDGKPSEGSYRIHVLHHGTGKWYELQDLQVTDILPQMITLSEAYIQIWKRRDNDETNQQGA
Procedure, shortened: as §1

USP4 = target: T4, USP4 (UniProt Q13107)
T4 sequence (whole entry): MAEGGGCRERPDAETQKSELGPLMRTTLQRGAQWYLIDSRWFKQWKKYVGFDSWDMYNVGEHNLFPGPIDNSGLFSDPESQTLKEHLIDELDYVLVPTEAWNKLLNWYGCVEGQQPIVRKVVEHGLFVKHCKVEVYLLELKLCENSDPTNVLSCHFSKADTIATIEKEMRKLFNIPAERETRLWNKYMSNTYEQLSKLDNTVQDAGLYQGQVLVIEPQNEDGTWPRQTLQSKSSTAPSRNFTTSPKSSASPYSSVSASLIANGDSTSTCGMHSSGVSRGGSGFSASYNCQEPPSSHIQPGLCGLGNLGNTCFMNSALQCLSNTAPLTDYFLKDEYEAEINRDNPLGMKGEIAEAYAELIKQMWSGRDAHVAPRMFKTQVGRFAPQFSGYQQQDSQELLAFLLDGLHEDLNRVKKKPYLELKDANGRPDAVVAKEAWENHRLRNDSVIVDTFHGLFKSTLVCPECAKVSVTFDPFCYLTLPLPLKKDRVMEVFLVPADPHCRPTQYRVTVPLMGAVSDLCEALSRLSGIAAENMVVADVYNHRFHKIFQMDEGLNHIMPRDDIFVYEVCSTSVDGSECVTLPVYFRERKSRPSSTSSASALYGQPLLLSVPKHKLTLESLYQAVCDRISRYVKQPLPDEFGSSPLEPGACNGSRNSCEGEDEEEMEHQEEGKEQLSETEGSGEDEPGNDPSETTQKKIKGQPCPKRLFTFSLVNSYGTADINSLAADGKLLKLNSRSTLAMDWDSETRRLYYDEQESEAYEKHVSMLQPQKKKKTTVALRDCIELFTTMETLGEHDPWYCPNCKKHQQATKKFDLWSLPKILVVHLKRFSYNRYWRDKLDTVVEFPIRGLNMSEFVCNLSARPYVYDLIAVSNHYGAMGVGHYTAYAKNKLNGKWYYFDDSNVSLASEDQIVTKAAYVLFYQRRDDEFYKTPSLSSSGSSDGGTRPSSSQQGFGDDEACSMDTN
Procedure, shortened: as §1

Measured: log2 ratio of Biotin-Ahx-Ub-VS probe labelling

USP34, sequence (Q70CQ2 whole entry, the tested form may be a part): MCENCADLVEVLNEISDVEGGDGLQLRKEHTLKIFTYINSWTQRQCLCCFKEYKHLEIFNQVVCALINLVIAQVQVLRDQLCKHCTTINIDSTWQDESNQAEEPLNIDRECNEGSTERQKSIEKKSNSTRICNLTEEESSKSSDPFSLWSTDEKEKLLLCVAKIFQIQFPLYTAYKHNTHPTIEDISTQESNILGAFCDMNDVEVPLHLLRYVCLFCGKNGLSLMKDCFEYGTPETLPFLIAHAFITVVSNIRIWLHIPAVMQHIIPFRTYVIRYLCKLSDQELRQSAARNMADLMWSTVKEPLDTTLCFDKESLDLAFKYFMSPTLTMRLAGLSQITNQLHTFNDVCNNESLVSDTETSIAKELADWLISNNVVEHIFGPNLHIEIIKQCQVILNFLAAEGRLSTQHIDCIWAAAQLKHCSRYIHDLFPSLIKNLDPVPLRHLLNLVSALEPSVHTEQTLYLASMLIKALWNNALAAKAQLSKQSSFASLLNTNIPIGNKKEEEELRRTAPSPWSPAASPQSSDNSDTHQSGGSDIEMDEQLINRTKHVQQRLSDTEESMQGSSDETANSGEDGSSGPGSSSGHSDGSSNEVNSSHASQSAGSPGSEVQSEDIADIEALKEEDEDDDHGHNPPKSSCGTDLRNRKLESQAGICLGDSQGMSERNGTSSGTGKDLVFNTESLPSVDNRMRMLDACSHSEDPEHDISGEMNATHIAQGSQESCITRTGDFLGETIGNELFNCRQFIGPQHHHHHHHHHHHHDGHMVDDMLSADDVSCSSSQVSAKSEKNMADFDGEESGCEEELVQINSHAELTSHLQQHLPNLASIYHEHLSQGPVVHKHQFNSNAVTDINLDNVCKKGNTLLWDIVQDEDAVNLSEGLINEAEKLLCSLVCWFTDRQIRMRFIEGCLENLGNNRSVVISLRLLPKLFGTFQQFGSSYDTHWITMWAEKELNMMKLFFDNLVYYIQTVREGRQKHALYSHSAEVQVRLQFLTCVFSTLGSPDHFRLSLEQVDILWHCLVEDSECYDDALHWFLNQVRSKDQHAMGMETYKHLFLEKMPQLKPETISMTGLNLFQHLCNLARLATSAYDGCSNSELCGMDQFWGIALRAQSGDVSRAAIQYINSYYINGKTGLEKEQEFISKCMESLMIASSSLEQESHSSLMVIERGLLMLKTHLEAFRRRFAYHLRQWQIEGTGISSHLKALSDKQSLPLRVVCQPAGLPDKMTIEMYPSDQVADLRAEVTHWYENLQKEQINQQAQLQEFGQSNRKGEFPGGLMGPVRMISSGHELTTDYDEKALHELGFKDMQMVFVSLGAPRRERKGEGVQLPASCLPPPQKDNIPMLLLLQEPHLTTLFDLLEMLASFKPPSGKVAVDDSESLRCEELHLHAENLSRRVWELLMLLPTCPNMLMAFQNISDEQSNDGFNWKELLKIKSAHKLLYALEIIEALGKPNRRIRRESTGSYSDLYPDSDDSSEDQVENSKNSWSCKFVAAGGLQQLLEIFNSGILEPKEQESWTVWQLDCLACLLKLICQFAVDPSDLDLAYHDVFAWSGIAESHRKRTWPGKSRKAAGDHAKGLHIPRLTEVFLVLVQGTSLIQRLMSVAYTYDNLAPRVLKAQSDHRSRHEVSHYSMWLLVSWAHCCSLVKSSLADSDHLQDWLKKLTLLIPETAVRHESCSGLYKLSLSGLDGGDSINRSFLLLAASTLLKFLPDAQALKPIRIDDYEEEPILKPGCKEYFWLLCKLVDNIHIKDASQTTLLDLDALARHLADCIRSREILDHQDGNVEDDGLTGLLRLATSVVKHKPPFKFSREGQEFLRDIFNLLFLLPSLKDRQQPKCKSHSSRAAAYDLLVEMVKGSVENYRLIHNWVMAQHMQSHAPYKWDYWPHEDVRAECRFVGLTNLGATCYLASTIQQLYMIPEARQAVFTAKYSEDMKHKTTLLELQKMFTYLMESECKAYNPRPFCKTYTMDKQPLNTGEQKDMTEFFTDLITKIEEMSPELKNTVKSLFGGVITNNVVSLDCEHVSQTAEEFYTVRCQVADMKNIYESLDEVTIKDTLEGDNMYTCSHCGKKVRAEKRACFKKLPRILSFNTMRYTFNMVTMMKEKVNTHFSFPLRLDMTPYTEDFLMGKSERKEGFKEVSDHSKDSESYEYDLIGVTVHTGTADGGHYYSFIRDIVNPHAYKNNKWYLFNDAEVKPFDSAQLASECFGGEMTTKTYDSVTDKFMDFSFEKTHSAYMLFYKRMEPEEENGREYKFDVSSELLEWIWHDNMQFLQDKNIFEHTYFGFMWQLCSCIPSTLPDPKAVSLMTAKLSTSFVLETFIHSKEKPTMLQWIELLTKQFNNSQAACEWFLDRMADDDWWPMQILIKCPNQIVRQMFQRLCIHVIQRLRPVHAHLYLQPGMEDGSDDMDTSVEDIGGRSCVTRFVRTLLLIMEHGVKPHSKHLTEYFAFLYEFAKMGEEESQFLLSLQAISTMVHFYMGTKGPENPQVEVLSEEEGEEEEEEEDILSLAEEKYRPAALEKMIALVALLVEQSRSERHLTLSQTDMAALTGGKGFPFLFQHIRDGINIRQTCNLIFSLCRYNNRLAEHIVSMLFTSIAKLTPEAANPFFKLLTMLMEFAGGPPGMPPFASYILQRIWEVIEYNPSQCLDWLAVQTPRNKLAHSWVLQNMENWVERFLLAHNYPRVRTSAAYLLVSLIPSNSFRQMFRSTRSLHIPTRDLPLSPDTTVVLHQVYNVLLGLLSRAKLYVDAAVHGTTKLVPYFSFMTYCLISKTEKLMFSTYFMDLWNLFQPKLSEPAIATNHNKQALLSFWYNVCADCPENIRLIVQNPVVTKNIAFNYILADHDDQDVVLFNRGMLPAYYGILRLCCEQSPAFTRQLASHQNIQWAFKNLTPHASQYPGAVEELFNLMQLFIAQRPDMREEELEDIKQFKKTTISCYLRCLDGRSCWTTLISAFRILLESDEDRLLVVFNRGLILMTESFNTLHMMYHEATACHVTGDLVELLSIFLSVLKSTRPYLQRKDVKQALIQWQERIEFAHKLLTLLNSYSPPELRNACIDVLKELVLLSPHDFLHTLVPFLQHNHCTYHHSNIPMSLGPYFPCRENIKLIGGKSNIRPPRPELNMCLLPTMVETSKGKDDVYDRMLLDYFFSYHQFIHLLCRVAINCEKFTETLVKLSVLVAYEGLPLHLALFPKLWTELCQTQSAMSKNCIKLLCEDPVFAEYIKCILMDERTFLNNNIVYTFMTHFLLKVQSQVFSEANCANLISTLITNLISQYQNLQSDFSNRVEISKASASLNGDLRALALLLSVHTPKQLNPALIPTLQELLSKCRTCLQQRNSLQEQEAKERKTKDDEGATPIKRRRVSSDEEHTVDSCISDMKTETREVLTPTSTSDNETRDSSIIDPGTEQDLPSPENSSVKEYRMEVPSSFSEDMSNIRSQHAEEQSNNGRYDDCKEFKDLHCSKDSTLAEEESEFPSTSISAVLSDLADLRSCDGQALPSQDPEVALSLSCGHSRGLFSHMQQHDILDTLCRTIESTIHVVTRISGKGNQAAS

O=C(CCl)Nc1ccc(F)cc1F
inactive: USP34 -0.242 | USP36 -0.306 | USP38 0.102 | USP39 0.37 | USP4 -0.0254
